Measured values reported in PubChem BioAssay (NCI).
Where “and” joins values, the source holds several entries; their conditions need not be identical. Identical values can stand only once. Compounds without any hit were thinned out: in the full panel of roughly 79,000, 15% have a hit. The source holds several records for some structures; these can differ, active in one and inactive in another. Calls of active or inactive are those of the source. No stated cut-off is given here; in the data, active means growth inhibition above about 70%; inactive means the rest.

Legend:
[1] = NCI Yeast Anticancer Drug Screen. Data for the rad50 strain (AID 155);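 further: 0% = growth of vehicle-only cultures of the same strain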; conditions: S. cerevisiae rad50 strain growth inhibition, stronger effect = higher value
Outline: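 DNA repair mutant yeast, compound exposure, growth read-out; inhibition is taken relative to vehicle.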

[2] = NCI Yeast Anticancer Drug Screen. Data for the mec2-1 strain (AID 157); conditions: S. cerevisiae mec2-1 strain, stronger effect = higher value
Outline: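 Readout is yeast growth inhibition, normalised to vehicle-treated controls, in the mec2-1 strain exposed to compound.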

[3] = NCI Yeast Anticancer Drug Screen. Data for the sgs1 mgt1 strain (AID 161);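 further: 0% = growth of cultures given vehicle only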; conditions: S. cerevisiae sgs1 mgt1 strain, stronger effect = higher value
Outline: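 Compounds are added to genetically altered yeast, and growth is compared with cultures given vehicle alone to give percent inhibition.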

[4] = NCI Yeast Anticancer Drug Screen. Data for the bub3 strain (AID 167); conditions: S. cerevisiae bub3 mutant strain, stronger effect = higher value
Outline: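 In this screen, a yeast mutant lacking normal mitotic checkpoint function is challenged with compound. Relative growth versus vehicle gives the inhibition value.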

[5] = NCI Yeast Anticancer Drug Screen. Data for the mlh1 rad18 strain (AID 175); conditions: S. cerevisiae mlh1 rad18 strain growth inhibition, stronger effect = higher value
Outline: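 Test agents were incubated with a yeast strain of defined genotype (DNA damage repair defect). Inhibition of growth was derived by comparison with vehicle-exposed cultures.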

[6] = NCI Yeast Anticancer Drug Screen. Data for the cln2 rad14 strain (AID 165);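 further: 0% = growth equal to vehicle treated cultures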; conditions: S. cerevisiae cln2 rad14 strain, stronger effect = higher value
Outline: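 Relative to vehicle controls, growth inhibition of compound-treated cln2 rad14 yeast was recorded.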

[7] = at 5.0 µM (retest, dose inferred, filed as 0.5)
[8] = at 50.0 µM (retest, dose inferred, filed as 5.0)

Measured: growth inhibition

CO[C@H](C(=O)[C@@H](O)[C@@H](C)O)[C@@H]1Cc2cc3cc(OC4CC(OC5CC(O)C(O)C(C)O5)C(O)C(C)O4)c(C)c(O)c3c(O)c2C(=O)[C@H]1OC1CC(OC2CC(OC3CC(C)(O)C(O)C(C)O3)C(O)C(C)O2)C(O)C(C)O1 (stereo partly drawn)
72.1% (active) and 5.15% (inactive): [1]; at 50.0 µM
active: [1]; [8] 77%
inactive: [1]; [7] 12% | [2]; [7] 7% | [2]; [8] 39% | [2]; at 50.0 µM 33% and -0.5% | [3]; [7] 6% | [3]; [8] 37% | [3]; at 50.0 µM 62.4% and 17.8% | [4]; [7] -2% | [4]; [8] 43% | [4]; at 50.0 µM 44.5% and 24.1% | [5]; [7] 4% | [5]; [8] 33% | [5]; at 50.0 µM 41.5% and 14.4%

COC(=O)C#CC(=O)OC
inactive: [1]; [7] 14% | [1]; at 50.0 µM 32% and -2.9% | [2]; [7] 14% | [3]; [7] -15% | [3]; at 50.0 µM 7.05% and 45% | [6]; [7] 21% | [6]; at 50.0 µM 17.9% and 9.6% | [4]; [7] -18% | [5]; [7] -2% | [5]; at 50.0 µM 21.8% and 49.8%
9.8% (inactive) and 77.9% (active): [2]; at 50.0 µM
active: [1]; [8] 96% | [2]; [8] 99% | [3]; [8] 84% | [6]; [8] 96% | [4]; [8] 99% | [5]; [8] 98%
0.8% (inactive) and 74% (active): [4]; at 50.0 µM

Nc1ccc(Cc2ccc(Br)cc2)cc1
inactive: [1]; [7] 28% | [2]; [7] 12% | [3]; [7] 1% | [4]; [7] 30% | [5]; [7] 30%
active: [1]; [8] 98% | [1]; at 50.0 µM 99.2% | [2]; [8] 99% | [2]; at 50.0 µM 99.3% | [3]; [8] 99% | [3]; at 50.0 µM 99.3% | [4]; [8] 98% | [4]; at 50.0 µM 98.8% | [5]; [8] 98% | [5]; at 50.0 µM 99.2%

CN(C)Cc1cc(CN(C)C)c(O)c(CN(C)C)c1
inactive: [1]; [7] 8% | [1]; [8] 19% | [1]; at 50.0 µM -34.9% and 40.3% | [2]; [7] 2% | [2]; [8] 2% | [2]; at 50.0 µM -58.3% and 59.9% | [3]; [7] 4% | [3]; [8] 11% | [3]; at 50.0 µM 0.25% and 2.75% | [6]; [7] -3% | [6]; [8] -8% | [6]; at 50.0 µM -24.1% and -31.1% | [5]; [7] -6% | [5]; [8] -9% | [5]; at 50.0 µM -22.2% and 48.1%

CCCCN(CCCC)C(Cl)=Nc1ccccc1
active: [1]; at 50.0 µM 80.9% | [2]; at 50.0 µM 87.1% | [3]; at 50.0 µM 88.2% | [4]; at 50.0 µM 82.4% | [5]; at 50.0 µM 77.4%
inactive: [1]; [7] 35% | [1]; [8] 32% | [2]; [7] 29% | [2]; [8] 24% | [3]; [7] 31% | [3]; [8] 30% | [4]; [7] 33% | [4]; [8] 38% | [5]; [7] 39% | [5]; [8] 57%

Nc1nc(-c2ccccn2)cc2ccccc12
active: [2]; [8] 76% | [3]; [8] 77% | [5]; [8] 85%
inactive: [1]; [7] 5% | [1]; [8] 63% | [1]; at 50.0 µM -2.25% | [2]; [7] 25% | [2]; at 50.0 µM -11.2% | [3]; [7] 22% | [3]; at 50.0 µM 4.35% | [4]; [7] 1% | [4]; [8] 61% | [4]; at 50.0 µM 7.35% | [5]; [7] 29% | [5]; at 50.0 µM 11.1%

c1ccc(C2=NC(c3ccccc3)=NS(S3=NC(c4ccccc4)=NC(c4ccccc4)=N3)=N2)cc1 (stereo not drawn)
active: [1]; [8] 94% | [1]; at 50.0 µM 74.7% | [2]; [8] 98% | [2]; at 50.0 µM 75.2% | [3]; [8] 98% | [3]; at 50.0 µM 82.7% | [6]; [8] 94% | [5]; [8] 97% | [5]; at 50.0 µM 92.3%
inactive: [1]; [7] 27% | [2]; [7] 5% | [3]; [7] 20% | [6]; [7] 20% | [6]; at 50.0 µM 43% | [5]; [7] 18%

C=CCc1c2c(ccc(=O)c1O)-c1c(cc(OC)c(OC)c1OC)CCC2NC(C)=O (stereo not drawn)
inactive: [1]; [7] -3% | [2]; [7] 4% | [2]; at 50.0 µM 60.5% | [3]; [7] -20% | [3]; at 50.0 µM 64.6% | [4]; [7] -13% | [4]; at 50.0 µM 53.3% | [5]; [7] 8% | [5]; at 50.0 µM 67%
active: [1]; [8] 94% | [1]; at 50.0 µM 70.3% | [2]; [8] 98% | [3]; [8] 70% | [4]; [8] 97% | [5]; [8] 97%
